Sampled rows, rich in hits. Any-hit rate of the full collection: about 19%.
HepG2 tox: counter-screen for TGF-b inhibitors: cytotoxicity in HepG2 cells; HepG2 CAGA-GFP viability, ATP luminescence, 18 h; Potency, µM (titrated, usually from 46.1 µM), usual class: cytotoxic; 410,000 tested, 0.76% active
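CellTiter-Glo luminescence gave cytotoxicity after 18 hours at 37 degrees C. The cells were HepG2 CAGA-GFP in 1% FBS DMEM, stimulated with 500 pg/mL TGF-beta after compound addition. %Activity was normalised to no-cell wells (complete cell-killing) and DMSO (no toxicity), and curves were fitted and classified.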
DT40 TDP1 CPT: DT40-hTDP1 cell growth loss with CPT; chicken DT40 Tdp1-/-;hTDP1 cells + 20 nM CPT, ATP luminescence, 48 h; Potency, µM (titrated, usually from 46.2 µM), most hits filed as inhibitors; 420,000 tested, 12% active; also: nearly all actives have a fitted effect of over 55% in size
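Chicken DT40 Tdp1-/- cells stably complemented with human TDP1 were seeded at 400 cells/well in medium containing 20 nM camptothecin, exposed to pin-transferred compounds, and grown at 37 °C for at least 48 hr. Viability was read as ATP luminescence.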
IL1B secr inh: inflammasome signaling inhibition, IL-1 beta readout; activity change, % at 57.5 µM; THP-1 LPS/ATP IL-1B secretion, AlphaLISA, 16 h; stronger effect = lower value; 360,000 tested, 4.7% active; in the data active = activity change below about -50%; inconclusive = mostly about -30% to -49%
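THP-1 cells pretreated 1 hr with compounds (up to 57.5 uM final), then stimulated with LPS (250 ng/mL final) plus ATP (1.25 mM final); secreted IL-1B measured by AlphaLISA after 16 hr, decreased signal indicating inhibition.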
ASM inhibitor: blocks human secretory acid sphingomyelinase; P17405; 340,000 tested, 0.006% active; Potency, µM (titrated, usually from 57.5 µM), usual class: inhibitors; placental ASM, HMU-PC fluorogenic substrate, 60 min
Target sequence (P17405 47-631 limits assumed): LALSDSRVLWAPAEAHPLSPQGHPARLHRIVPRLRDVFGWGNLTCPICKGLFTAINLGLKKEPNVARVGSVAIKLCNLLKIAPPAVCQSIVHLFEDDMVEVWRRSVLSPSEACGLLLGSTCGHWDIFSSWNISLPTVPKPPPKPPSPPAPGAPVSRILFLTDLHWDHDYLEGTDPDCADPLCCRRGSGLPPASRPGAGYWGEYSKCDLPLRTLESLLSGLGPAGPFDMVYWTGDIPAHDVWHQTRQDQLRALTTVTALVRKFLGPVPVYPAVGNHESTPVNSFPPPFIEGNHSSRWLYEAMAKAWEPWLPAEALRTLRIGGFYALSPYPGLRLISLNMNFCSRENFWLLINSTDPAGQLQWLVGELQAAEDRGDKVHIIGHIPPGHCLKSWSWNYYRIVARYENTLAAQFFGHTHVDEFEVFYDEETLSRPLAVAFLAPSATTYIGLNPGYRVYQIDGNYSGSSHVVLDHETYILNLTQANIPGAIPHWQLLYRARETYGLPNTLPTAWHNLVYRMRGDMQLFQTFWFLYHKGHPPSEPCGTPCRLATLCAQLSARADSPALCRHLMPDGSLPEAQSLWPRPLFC
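Human placenta-derived ASM preincubated with compound 10 min at room temperature, then reacted with 9 uM (final) fluorogenic HMU-PC substrate for 60 min at 37 C. Stop solution raises pH to 10; fluorescence read at Ex 386/Em 447 nm.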
DT40 TDP1 no CPT: qHTS for Inhibitors of human tyrosyl-DNA phosphodiesterase 1 (TDP1): qHTS in cells in absence of CPT; DT40 Tdp1-/- hTDP1 cells, no CPT, ATP luminescence, 48 h; Potency, µM (doses to about 46.2 µM), hits mostly inhibitors; 420,000 tested, 15% active; AID 686978, 2013; also: nearly all actives have a fitted effect of over 55% in size
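Growth of hTDP1-complemented DT40 Tdp1-knockout cells is measured by ATP luminescence after at least 48 hr compound exposure at 37 °C, with DMSO substituting for the 20 nM CPT used in the parallel screen.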
TGFb SMAD3 inh: inhibitors of TGF-b signaling; HepG2 CAGA-GFP TGF-b/SMAD3 reporter, GFP fluorescence, 18 h; TGF-beta stimulated, 500 pg/mL final; Potency, µM (top dose mostly 46.1 µM), usual class: inhibitors; 410,000 tested, 1.2% active; also: nearly all actives have a fitted effect of over 65% in size
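Smad-responsive CAGA-GFP expression was quantified in HEPG2 cells exposed to compounds and 500 pg/mL final TGF-beta for 18 h at 37 degrees C; unstimulated wells defined full inhibition.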
Hits are given with their value. Unless noted, calls follow the shape of the dose curve; as a rule, active = well fitted curve in the direction sought with a large enough effect; inconclusive = small, poorly fitted or top-dose-only effect, or another doubt; inactive = no such curve, though single readings can be large; an effect the other way counts as inactive or inconclusive.

For Cn1cc(Cl)c(C(=O)OCC(=O)Nc2nc(-c3ccc(Br)cc3)cs2)n1 the results were HepG2 tox inactive, DT40 TDP1 CPT inconclusive, IL1B secr inh inactive, ASM inhibitor inactive, DT40 TDP1 no CPT inconclusive and TGFb SMAD3 inh inactive.
For Cc1cc(-c2n[nH]c(=S)n2/N=C/c2cc([N+](=O)[O-])ccc2Cl)n[nH]1 the results were HepG2 tox inactive, DT40 TDP1 CPT 5.2µM, IL1B secr inh inactive, ASM inhibitor inactive, DT40 TDP1 no CPT 18µM and TGFb SMAD3 inh inactive.
For Cc1ccc(C)c(N2CCN(C(=O)c3cccc(-n4c(C)nc5cccnc54)c3)CC2)c1 the results were HepG2 tox inactive, DT40 TDP1 CPT 7.3µM, DT40 TDP1 no CPT 13µM and TGFb SMAD3 inh inactive.
`CN(CC(=O)O)S(=O)(=O)c1ccc2c(c1)NC(=O)CC(=O)N2` gave HepG2 tox inactive, DT40 TDP1 CPT inactive, IL1B secr inh inactive, ASM inhibitor inactive, DT40 TDP1 no CPT inactive and TGFb SMAD3 inh inactive.
For Cc1nnc(N2CCCC(C(=O)NCCc3ccc(Cl)cc3)C2)c2nn(-c3ccccc3)c(C)c12 (stereo not drawn) the results were HepG2 tox inactive, DT40 TDP1 CPT inconclusive, DT40 TDP1 no CPT inconclusive and TGFb SMAD3 inh inactive.
`CC(=O)Nc1c(-c2ccccc2)nc2ccc(Cl)cn12` gave HepG2 tox inactive, DT40 TDP1 CPT inactive, IL1B secr inh inactive, ASM inhibitor inactive, DT40 TDP1 no CPT inactive and TGFb SMAD3 inh inactive.
Screening COc1ccc(CNC(=O)CNC(C)c2ccc(F)cc2)cc1 (stereo not drawn) returned HepG2 tox inactive, DT40 TDP1 CPT inactive, IL1B secr inh inconclusive, ASM inhibitor inactive, DT40 TDP1 no CPT inactive and TGFb SMAD3 inh inactive.
`O=C1NC[C@H](Cc2ccccc2)N(CC2CCN(CCc3ccc(-c4ccccc4)cc3)CC2)C1=O` gave HepG2 tox inactive, DT40 TDP1 CPT 20.6µM, IL1B secr inh -59.4, ASM inhibitor inactive, DT40 TDP1 no CPT 16.4µM and TGFb SMAD3 inh inactive.
Screening Cc1onc(-c2ccccc2)c1C(=O)OCC(=O)Nc1ccc(Cl)cc1 returned HepG2 tox inactive, DT40 TDP1 CPT inconclusive, IL1B secr inh inactive, ASM inhibitor inactive, DT40 TDP1 no CPT inconclusive and TGFb SMAD3 inh inactive.
`COc1ccc(CC2(CO)CCN(Cc3cnn(-c4ccccc4)c3)CC2)cc1` gave HepG2 tox inactive, DT40 TDP1 CPT inconclusive, IL1B secr inh -95, ASM inhibitor inactive, DT40 TDP1 no CPT inconclusive and TGFb SMAD3 inh inactive.
Screening Cc1ccccc1S(=O)(=O)N1CCN(c2ccc3c(c2)C2CC3CCN2C(=O)OCc2ccccc2)CC1 (stereo not drawn) returned HepG2 tox inactive, DT40 TDP1 CPT inconclusive, IL1B secr inh inactive, DT40 TDP1 no CPT 16µM and TGFb SMAD3 inh inconclusive.
CCN(CC)CC(O)c1ccc2ccc3ccc(O)cc3c2c1 (stereo not drawn) was read as HepG2 tox inactive, DT40 TDP1 CPT inconclusive, IL1B secr inh -61, ASM inhibitor inactive, DT40 TDP1 no CPT inconclusive and TGFb SMAD3 inh inactive.
`COc1ccc(-c2nc3c(C#N)c[nH]n3c2NC2CCCC2)c(OC)c1` gave HepG2 tox inactive, DT40 TDP1 CPT 12µM, DT40 TDP1 no CPT inconclusive and TGFb SMAD3 inh inactive.
Screening COc1ccc(OC)c(Nc2sc(C(=O)c3ccccc3)c(N)c2S(=O)(=O)c2ccccc2)c1 returned HepG2 tox inactive, DT40 TDP1 CPT inactive, DT40 TDP1 no CPT inconclusive and TGFb SMAD3 inh inactive.
